Laboratory results published in PubChem BioAssay AID1159580 (chemical genetic matrix, 2015).
About 2,000 (36%) of roughly 5,500 compounds were called active. Not shown: some 18% with an inconclusive outcome. Rule as the data show it: active = normalized growth mostly below about 0.91 (no sharp cut-off); inconclusive = no clear call, values can overlap the other calls; inactive = mostly above about 0.92. The list shows a part of the results.

Test: chemical genetic growth profiling, strain panel (AID 1159580);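 also: tested at 20 µM; growth read once vehicle control cultures reached saturation at 30 °C; 1 = growth at the plate median or of vehicle wells; lower values mean less growth of the strain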
Settings: growth OD
[1] = S. cerevisiae deletion strains, locus YAL040C, strain CLN3, hits give low values
[2] = S. cerevisiae deletion strains, locus YDR150W, strain NUM1, hits give low values
[3] = S. cerevisiae deletion strains, locus YER002W, strain NOP16, hits give low values
[4] = S. cerevisiae deletion strains, locus YJR075W, strain HOC1, hits give low values
[5] = S. cerevisiae deletion strains, locus YNL175C, strain NOP13, hits give low values
[6] = S. cerevisiae deletion strains, locus YNL197C, strain WHI3, hits give low values
[7] = S. cerevisiae deletion strains, locus YNL224C, strain SQS1, hits give low values
[8] = S. cerevisiae deletion strains, locus YOR083W, strain WHI5 (second series), hits give low values
[9] = S. cerevisiae deletion strains, locus YPL241C, strain CIN2, hits give low values
[10] = S. cerevisiae deletion strains, locus YNL153C, strain GIM3, hits give low values
[11] = S. cerevisiae deletion strains, locus YPL055C, strain LGE1, hits give low values
[12] = S. cerevisiae deletion strains, locus YDL101C, strain DUN1, hits give low values
[13] = S. cerevisiae deletion strains, locus YHR030C, strain SLT2, hits give low values

Measured: normalized growth

O=C1Cc2c([nH]c3ccc(Br)cc23)-c2ccccc2N1
inactive: [1] 0.964 | S. cerevisiae deletion strains, locus YCL061C, strain MRC1 (second series), hits give low values 0.991 | [2] 0.989 | S. cerevisiae deletion strains, locus YDR363W, strain ESC2, hits give low values 1.03 | [3] 1.01 | [4] 1.06 | [5] 0.984 | [6] 0.988 | [7] 0.998 | [8] 0.976 | [9] 0.985

COc1ccc2[nH]c3c(c2c1)CCNC3
inactive: [1] 0.974 | [3] 1.02 | S. cerevisiae deletion strains, locus YGR229C, strain SMI1, hits give low values 1.05 | [4] 1.01 | S. cerevisiae deletion strains, locus YNL128W, strain TEP1, hits give low values 0.996 | [10] 0.983 | [5] 0.985 | [6] 0.983 | [7] 1.01 | [8] 0.996 | [11] 1 | [9] 0.981

Cc1ccc2[nH]c3c(c2c1)CCCC3
inactive: [2] 0.911 | S. cerevisiae deletion strains, locus YKL190W, strain CNB1, hits give low values 0.989 | S. cerevisiae deletion strains, locus YNL322C, strain KRE1, hits give low values 0.949
active: S. cerevisiae deletion strains, locus YAL013W, strain DEP1, hits give low values 0.853 | S. cerevisiae deletion strains, locus YBR229C, strain ROT2, hits give low values 0.544 | [12] 0.778 | S. cerevisiae deletion strains, locus YEL061C, strain CIN8, hits give low values 0.738 | S. cerevisiae deletion strains, locus YGR078C, strain PAC10, hits give low values 0.781 | [13] 0.377 | S. cerevisiae deletion strains, locus YHR087W, strain rtc3, hits give low values 0.762 | S. cerevisiae deletion strains, locus YJR043C, strain POL32, hits give low values 0.869 | [4] 0.636 | S. cerevisiae deletion strains, locus YLR039C, strain RIC1, hits give low values 0.259 | S. cerevisiae deletion strains, locus YLR058C, strain SHM2 (second series), hits give low values 0.867 | S. cerevisiae deletion strains, locus YLR085C, strain ARP6, hits give low values 0.696 | S. cerevisiae deletion strains, locus YLR262C, strain YPT6, hits give low values 0.224 | S. cerevisiae deletion strains, locus YML094W, strain GIM5, hits give low values 0.664 | S. cerevisiae deletion strains, locus YMR219W, strain ESC1, hits give low values 0.828 | S. cerevisiae deletion strains, locus YMR263W, strain SAP30, hits give low values 0.867 | [10] 0.807 | S. cerevisiae deletion strains, locus YNL298W, strain CLA4 (second series), hits give low values 0.578 | S. cerevisiae deletion strains, locus YNR030W, strain Alg12, hits give low values 0.669 | [11] 0.822 | [9] 0.722 | S. cerevisiae deletion strains, locus YPR135W, strain CTF4, hits give low values 0.477 | S. cerevisiae strains, strain wild type, hits give low values 0.904

Brc1ccc2[nH]c3c(c2c1)CCC3
active: S. cerevisiae deletion strains, locus YDL214C, strain PRR2, hits give low values 0.69 | S. cerevisiae deletion strains, locus YER123W, strain YCK3, hits give low values 0.609 | S. cerevisiae deletion strains, locus YER133W, strain GLC7, hits give low values 0.668 | S. cerevisiae deletion strains, locus YFR019W, strain FAB1, hits give low values 0.759 | S. cerevisiae deletion strains, locus YGR052W, strain FMP48, hits give low values 0.595 | [13] 0.344 | S. cerevisiae deletion strains, locus YHR079C, strain IRE1, hits give low values 0.151 | S. cerevisiae deletion strains, locus YHR082C, strain KSP1, hits give low values 0.587 | S. cerevisiae deletion strains, locus YJL095W, strain BCK1, hits give low values 0.467 | S. cerevisiae deletion strains, locus YKL048C, strain ELM1, hits give low values 0.769 | S. cerevisiae deletion strains, locus YKL067W, strain YNK1, hits give low values 0.723 | S. cerevisiae deletion strains, locus YLR113W, strain HOG1, hits give low values 0.44 | S. cerevisiae deletion strains, locus YML070W, strain DAK1, hits give low values 0.651 | S. cerevisiae deletion strains, locus YNL183C, strain NPR1, hits give low values 0.519 | S. cerevisiae deletion strains, locus YOL136C, strain PFK27, hits give low values 0.625 | S. cerevisiae deletion strains, locus YOR231W, strain MKK1, hits give low values 0.56 | S. cerevisiae deletion strains, locus YPL031C, strain PHO85, hits give low values 0.647 | S. cerevisiae deletion strains, locus YPL153C, strain RAD53, hits give low values 0.653 | S. cerevisiae deletion strains, locus YPL204W, strain HRR25, hits give low values 0.642 | S. cerevisiae deletion strains, locus YPL256C, strain CLN2, hits give low values 0.472
inactive: S. cerevisiae deletion strains, locus YAR019C, strain CDC15, hits give low values 0.954 | S. cerevisiae deletion strains, locus YBL105C, strain PKC1, hits give low values 0.955 | S. cerevisiae deletion strains, locus YBR135W, strain CKS1, hits give low values 0.934 | S. cerevisiae deletion strains, locus YBR136W, strain MEC1, hits give low values 0.945 | S. cerevisiae deletion strains, locus YBR160W, strain CDC28, hits give low values 0.949 | S. cerevisiae deletion strains, locus YDL017W, strain CDC7, hits give low values 0.962 | S. cerevisiae deletion strains, locus YDL028C, strain MPS1, hits give low values 0.937 | [12] 0.966 | S. cerevisiae deletion strains, locus YDL108W, strain KIN28, hits give low values 0.932 | S. cerevisiae deletion strains, locus YDL132W, strain cdc53, hits give low values 0.962 | S. cerevisiae deletion strains, locus YDR052C, strain DBF4, hits give low values 0.975 | S. cerevisiae deletion strains, locus YDR054C, strain cdc34, hits give low values 0.97 | S. cerevisiae deletion strains, locus YDR226W, strain ADK1, hits give low values 0.96 | S. cerevisiae deletion strains, locus YDR477W, strain SNF1, hits give low values 0.712 | S. cerevisiae deletion strains, locus YFL009W, strain cdc4, hits give low values 0.946 | S. cerevisiae deletion strains, locus YFL029C, strain CAK1, hits give low values 0.942 | S. cerevisiae deletion strains, locus YFR003C, strain YPI1, hits give low values 0.952 | S. cerevisiae deletion strains, locus YFR028C, strain CDC14, hits give low values 0.969 | S. cerevisiae deletion strains, locus YGR040W, strain KSS1, hits give low values 0.716 | S. cerevisiae deletion strains, locus YGR092W, strain DBF2, hits give low values 0.621 | S. cerevisiae deletion strains, locus YHR205W, strain SCH9, hits give low values 0.666 | S. cerevisiae deletion strains, locus YIL147C, strain SLN1, hits give low values 0.947 | S. cerevisiae deletion strains, locus YJL128C, strain PBS2, hits give low values 0.915 | S. cerevisiae deletion strains, locus YJL157C, strain FAR1, hits give low values 0.74 | S. cerevisiae deletion strains, locus YJR016C, strain ILV3, hits give low values 0.946 | S. cerevisiae deletion strains, locus YJR066W, strain TOR1 (second series), hits give low values 0.67 | S. cerevisiae deletion strains, locus YJR066W, strain TOR1, hits give low values 0.541 | S. cerevisiae deletion strains, locus YKL101W, strain HSL1, hits give low values 0.747 | S. cerevisiae deletion strains, locus YKL193C, strain SDS22, hits give low values 0.937 | S. cerevisiae deletion strains, locus YKL203C, strain TOR2, hits give low values 0.762 | S. cerevisiae deletion strains, locus YLR133W, strain CKI1, hits give low values 0.805 | S. cerevisiae deletion strains, locus YLR403W, strain SFP1, hits give low values 0.757 | S. cerevisiae deletion strains, locus YMR001C, strain CDC5, hits give low values 0.94 | S. cerevisiae deletion strains, locus YMR205C, strain PFK2 (second series), hits give low values 0.784 | S. cerevisiae deletion strains, locus YMR277W, strain FCP1, hits give low values 0.948 | S. cerevisiae deletion strains, locus YNL006W, strain LST8, hits give low values 0.938 | S. cerevisiae deletion strains, locus YNL020C, strain ARK1, hits give low values 0.795 | S. cerevisiae deletion strains, locus YNL161W, strain CBK1, hits give low values 0.942 | S. cerevisiae deletion strains, locus YNL207W, strain RIO2, hits give low values 0.926 | S. cerevisiae deletion strains, locus YNL222W, strain SSU72, hits give low values 0.936 | S. cerevisiae deletion strains, locus YNL307C, strain MCK1 (second series), hits give low values 0.695 | S. cerevisiae deletion strains, locus YOL078W, strain AVO1, hits give low values 0.942 | S. cerevisiae deletion strains, locus YOR061W, strain CKA2, hits give low values 0.76 | S. cerevisiae deletion strains, locus YOR119C, strain RIO1, hits give low values 0.729 | S. cerevisiae deletion strains, locus YOR329C, strain SCD5, hits give low values 0.948 | S. cerevisiae deletion strains, locus YPL209C, strain IPL1, hits give low values 0.938 | S. cerevisiae deletion strains, locus YPR025C, strain CCL1, hits give low values 0.94 | S. cerevisiae deletion strains, locus YPR106W, strain ISR1, hits give low values 0.94 | S. cerevisiae deletion strains, locus YPR111W, strain DBF20, hits give low values 0.945 | S. cerevisiae deletion strains, strain NNK1, hits give low values 0.926 | S. cerevisiae deletion strains, strain TSCII, hits give low values 0.931
